A selection: hits, their analogues and other compounds. The true share with any hit is near 2.9%.
ADAM10 inh – ADAM10 inhibition, QFRET primary screen; O14672; recombinant ADAM10, EDANS/DABCYL FRET peptide cleavage, 3 h; inhibition, % at 7 µM; hit rate 0.62% among 370,000; AID 720582;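 active means inhibition above a per-campaign cutoff equal to the mean of compounds falling between control-based bounds plus 3 SD, cut at about 20% in these data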;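 further: 0% = DMSO wells while the 100% control is not disclosed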
ADAM17 inh – inhibitors of human ADAM17; recombinant ADAM17, EDANS/DABCYL FRET peptide cleavage; hit rate 0.83% among 370,000; AID 720648; P78536; inhibition, % at 6.95 µM;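 active means inhibition above the mean of compounds lying between control limits plus 3 SD, set per campaign, cut at about 8.5% in these data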;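 further: 0% = DMSO-only wells as the low control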
proKLK7 act – activators of human kallikrein-7 zymogen; P49862; purified proKLK7, EDANS-DABCYL substrate fluorescence; 100% is mature enzyme control, 0% vehicle; activation, % at 7 µM; hit rate 0.9% among 370,000;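 active means activation above the mean of all tested compounds plus 3 SD, computed per campaign excluding outliers beyond control limits, cut at about 13% in these data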
PLC-beta3 inh – PLC-beta3 (human) inhibition, primary screen. Purified PLC-beta3, fluorogenic substrate, fluorescence. inhibition, % at 12.2 µM. hit rate 0.18% among 370,000;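 further: 0% = median of compound wells on plate and 100% = full blocker control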
PLCg1 inh – blocks human PLC-gamma1 enzyme activity | purified PLC-gamma1, fluorogenic substrate, fluorescence | inhibition, % at 12.2 µM | hit rate 0.84% among 370,000 | AID 720700; in the data active means inhibition above about 9.5%
Target sequence (P19174 whole entry, looked up): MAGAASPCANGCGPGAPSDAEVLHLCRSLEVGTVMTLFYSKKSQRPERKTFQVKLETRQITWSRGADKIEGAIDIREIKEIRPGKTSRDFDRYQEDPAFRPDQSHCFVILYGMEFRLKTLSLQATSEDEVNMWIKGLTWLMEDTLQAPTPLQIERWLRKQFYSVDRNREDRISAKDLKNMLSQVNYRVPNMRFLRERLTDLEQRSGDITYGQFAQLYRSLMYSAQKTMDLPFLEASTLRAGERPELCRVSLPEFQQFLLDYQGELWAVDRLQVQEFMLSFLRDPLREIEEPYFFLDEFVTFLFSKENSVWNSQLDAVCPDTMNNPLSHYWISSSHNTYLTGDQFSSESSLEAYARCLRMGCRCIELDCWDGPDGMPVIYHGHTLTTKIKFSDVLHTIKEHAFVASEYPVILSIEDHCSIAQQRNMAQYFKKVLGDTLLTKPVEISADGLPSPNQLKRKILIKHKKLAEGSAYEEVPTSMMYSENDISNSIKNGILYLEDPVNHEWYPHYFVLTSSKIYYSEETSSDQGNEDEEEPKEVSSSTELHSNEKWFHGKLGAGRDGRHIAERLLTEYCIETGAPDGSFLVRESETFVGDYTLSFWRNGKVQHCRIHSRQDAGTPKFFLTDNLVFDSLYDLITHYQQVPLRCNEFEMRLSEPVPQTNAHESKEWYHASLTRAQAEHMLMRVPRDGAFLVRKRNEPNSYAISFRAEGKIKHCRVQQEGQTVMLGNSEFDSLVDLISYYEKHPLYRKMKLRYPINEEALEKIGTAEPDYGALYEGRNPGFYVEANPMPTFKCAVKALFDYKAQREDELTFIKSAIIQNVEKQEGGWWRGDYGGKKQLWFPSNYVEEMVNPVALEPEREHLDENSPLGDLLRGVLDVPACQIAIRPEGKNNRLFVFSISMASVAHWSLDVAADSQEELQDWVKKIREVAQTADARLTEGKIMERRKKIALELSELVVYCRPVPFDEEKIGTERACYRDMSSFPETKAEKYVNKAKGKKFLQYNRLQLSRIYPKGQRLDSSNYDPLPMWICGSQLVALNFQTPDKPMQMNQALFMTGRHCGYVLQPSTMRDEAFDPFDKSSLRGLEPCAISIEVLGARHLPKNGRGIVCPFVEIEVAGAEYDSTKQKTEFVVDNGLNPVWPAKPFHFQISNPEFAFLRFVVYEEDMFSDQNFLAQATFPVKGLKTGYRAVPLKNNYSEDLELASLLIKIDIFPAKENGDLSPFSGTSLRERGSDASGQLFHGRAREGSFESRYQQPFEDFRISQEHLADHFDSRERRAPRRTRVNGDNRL
PLCgamma1 ctr – inhibits human PLC-gamma1 in PLC-beta3 counter-screen. shares compounds with PLCg1 inh. purified PLC-gamma1, fluorogenic substrate, fluorescence. inhibition, % at 12.3 µM. hit rate 3.1% among 3,300. AID 743258; in the data active means inhibition above about 9.5%
PLCbeta3 conf – confirmation of human PLC-beta3 inhibitors; hit rate 1% among 3,300; AID 743261; inhibition, % at 12.3 µM; purified PLC-beta3, fluorogenic substrate fluorescence; shares compounds with PLCg1 inh
* = called active by the depositor; i = inactive; / = not tested or not shown. Unless noted, no stated cut-off is given here; in the data, active means inhibition above about 11%; inactive means the rest.

SMILES	ADAM10 inh	ADAM17 inh	proKLK7 act	PLC-beta3 inh	PLCg1 inh	PLCgamma1 ctr	PLCbeta3 conf
O=C1N[C@@H](c2ccccc2)COC(=O)[C@@H](Cc2ccc(F)cc2)CC/C=C/C[C@H]1CC(=O)N(CCO)Cc1ccccc1	3.9	1.5	0.3	-2.0	0.3	/	/
Cc1cc(C(=O)Nc2ccc(Nc3ccccc3)cc2)ccc1[N+](=O)[O-]	15.2	6.2	-0.1	-1.1	1.1	/	/
CC12CCC(C(=O)Nc3ccccc3N3CCOCC3)(CC1=O)C2(C)C (stereo unspecified)	7.5	6.7	-0.1	8.0	9.5*	-3.7	-0.9
O=C(CCNc1n[nH]c(=O)[nH]c1=O)N1CCOCC1	7.6	-2.7	0.1	-0.4	13.8*	-7.2	-2.4
CCC(C)(c1nnnn1-c1c(C)cccc1C)N(N=O)c1ccccc1Cl (stereo unspecified)	1.3	4.9	-0.3	7.7	10.8*	6.6	-1.1
COc1ccc(C)cc1S(=O)(=O)Nc1cccc(C)c1	-5.9	0.5	0.3	0.5	-1.5	/	/
O=C(Nc1ccccc1N1CCN(C(=O)c2ccc(Cl)cc2)CC1)c1cccc(F)c1	9.3	7.8	0.7	-5.6	11.8*	-1.1	-1.3
Cc1c(C)c2c(OCC(=O)Nc3ccc(CCO)cc3)cc3c(c2oc1=O)CCC(C)(C)O3	i	i	-58.6	i	i	/	/
CCC(=O)Nc1cccc(C(=O)c2ccc(C)c(C)c2)c1	9.2	1.4	0.7	-4.2	3.5	/	/
S=c1[nH]nc(-c2ccncc2)n1/N=C/c1ccccc1	1.4	2.9	0.1	4.9	6.1	/	/
CCCN(CC1CC1)c1cc2c(c3c1ccn3C)C1CCC2O1 (stereo unspecified)	-10.4	-0.1	-1.3	-32.4	-26.8	/	/
COc1ccc(C(=O)NC(=S)Nc2ccc(N3CCCC3)cc2)cc1	-8.0	-0.7	-0.1	-1.4	-0.5	/	/
O=C(Nc1nc(-c2ccncc2)cs1)c1ccc(S(=O)(=O)N2CCOCC2)cc1	8.5	1.6	1.5	6.0	13.3*	-15.4	-11.3
CCCCCCCOC(=O)C[N+](C)(C)CCOC1CC2CCC1(C)C2(C)C (stereo unspecified)	5.5	3.6	-0.5	0.9	9.9*	-5.6	-10.9
COc1ccc([C@@H]2[C@@H]3C(=O)N(C(C)(C)C)C(=O)[C@@H]3[C@]3(Cc4ccccc4)C(=O)N(c4cccc(C)c4)C(=O)N23)cc1	9.7	1.3	0.4	3.8	2.2	/	/
NC(=O)NC(=O)CN1C(=O)NC(c2ccccc2)(c2ccccc2)C1=O	-1.4	2.9	0.4	2.8	10.8*	-3.4	-3.9
NC(=O)NC(=O)CSc1cccc(C(F)(F)F)c1	3.8	0.7	0.0	1.0	9.5*	-6.0	1.0
N=c1n(Cc2ccccc2)c2ccccc2n1CC(O)COc1ccc(Cl)cc1Cl (stereo unspecified)	4.0	0.2	-0.1	5.1	12.2*	-2.0	-3.3
CCOC(=O)c1c(C)nc2c(c1-c1ccc(OC)cc1)C(=O)CC(C)(C)C2	3.7	-1.2	0.1	4.2	9.3	/	/
ONC(=Nc1ccc(Cl)cc1)c1ccccc1	1.1	0.3	-0.3	12.2*	-1.9	-5.7	12.5*
COc1ccc(N/N=C(\C#N)C(=N)SCc2ccccc2)cc1	7.6	4.4	0.2	2.1	9.6*	6.0	2.4
C[C@H](CO)N1C[C@H](C)[C@@H](CN(C)C(=O)Nc2ccc3c(c2)OCO3)Oc2c(NS(=O)(=O)c3cn(C)cn3)cccc2C1=O	1.7	-3.2	0.2	-16.3	-11.8	/	/
O=Cc1cc(N=Nc2ccc(S(=O)(=O)O)cc2)ccc1O	-5.6	-1.4	-0.3	-8.2	13.7*	16.0*	0.1
O=C(CSc1ncnc2c1oc1ccccc12)Nc1nc2ccccc2s1	10.4	1.3	-0.3	8.4	9.6*	-4.6	-4.8
Cn1c(=O)c2cc(NC(=O)CCc3cccc(Cl)c3)ccc2n1Cc1cccc(C(F)(F)F)c1	-148.3	-40.4	-0.8	-52.7	-38.7	/	/
SMILES	ADAM10 inh	ADAM17 inh	proKLK7 act	PLC-beta3 inh	PLCg1 inh	PLCgamma1 ctr	PLCbeta3 conf
CN(C)c1nc(SCCOC(=O)COc2ccc(Cl)cc2Cl)nc(N(C)C)n1	14.1	4.7	-0.1	2.4	9.9*	-7.9	-6.2
CCS(=O)(=O)Nc1c(C)n(C)n(-c2ccccc2)c1=O	7.0	4.8	1.0	8.2	9.6*	-7.3	-2.7
CCOC(CNC(=O)Cn1nc(C)c2ccccc21)OCC	3.9	2.0	-0.2	0.5	9.9*	-1.8	2.2
Cc1ccc(S(=O)(=O)N2[C@@H](c3ccc(F)cc3)C(C(=O)O)=CC[C@H]2c2cccc(Cl)c2)cc1	-7.6	-5.7	0.1	-1.2	-2.8	/	/
CC(C)Oc1cccc(NC(=O)C2(C)CCN2C(C)C)c1 (stereo unspecified)	-5.8	0.2	-0.5	4.8	1.2	/	/
CC(=Nc1cc(C(=O)c2ccccc2)ccc1N)C1=C(O)CC(C)(C)CC1=O	-0.6	-0.6	-1.0	-7.0	-6.1	/	/
CCCN(C)C[C@@H]1OCCCC[C@@H](C)Oc2ccc(NS(=O)(=O)c3ccc(OC)cc3)cc2C(=O)N([C@H](C)CO)C[C@@H]1C	-6.5	-4.9	-0.6	-2.0	-1.8	/	/
COc1ccc(NC(=O)C2C3CCC(C3)C2C(=O)O)cc1OC (stereo unspecified)	-8.9	-7.5	0.0	-4.5	17.8*	-2.3	-3.6
O=C(CSc1nnc(-c2ccc(Cl)cc2Cl)n1C1CCCCC1)N1CCCC1	14.3	4.3	0.7	1.3	11.2*	1.4	2.1
C#Cc1cccc(NC(=O)C2CCN(C(C)=O)CC2)c1	6.0	-3.7	0.1	-2.5	0.8	/	/
NC1=NC[C@H](Cc2ccc(O)cc2)N1CCc1cc(C(F)(F)F)cc(C(F)(F)F)c1	7.5	-3.8	-0.1	-2.7	10.3*	-8.1	-3.4
CCc1ccc(NC(=O)C(=O)NCCN2CCN(S(C)(=O)=O)CC2)cc1	-1.8	-0.1	-0.3	-0.6	11.6*	-3.9	-0.8
O=[N+]([O-])c1ccc(C(=S)N2CCN(Cc3ccccc3)CC2)cc1	3.1	0.4	-0.1	3.3	10.5*	0.0	1.6
COc1cc(NS(=O)(=O)c2ccc(NS(=O)(=O)c3ccc(C)cc3)cc2)nc(OC)n1	2.2	-1.8	0.0	-6.7	-2.4	/	/
CN(C)c1ncnc2[nH]ncc12	-0.4	1.9	0.0	6.2	13.1*	-2.3	0.8
COc1ccc(S(=O)(=O)N2CCCCCC2)cc1C(=O)N(C)CC(=O)Nc1ccccc1Br	-9.8	-0.6	0.1	-3.8	10.4*	0.0	0.8
COc1ccccc1CC(=O)O/N=C(\N)Cc1cccc2ccccc12	3.4	-2.1	0.8	-18.0	-14.2	/	/

Compound activity: PubChem BioAssay, The Scripps Research Institute Molecular Screening Center
